Measured values reported in publication PMC6919601, “Identification of Plasmodium dipeptidyl aminopeptidase allosteric inhibitors by high throughput screening” (PLoS ONE, 2019).
About 230 (0.21%) of roughly 110,000 compounds showed an effect of 50% or more. Many of the other results were omitted from the sample, so strong results are more common in it than they were.

Target: DPAP1 (Plasmodium falciparum, UniProt Q8IIJ9)
Experiment: primary screen, percent inhibition; read by cleavage of a fluorogenic dipeptide substrate; higher = more effect of the substance
Design: species or system P. falciparum D10 trophozoite lysates; single well
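Further: 30 min substrate incubation versus DMSO and 10 µM JCP410 controls.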

Chain of DPAP1 (Q8IIJ9 whole entry, looked up): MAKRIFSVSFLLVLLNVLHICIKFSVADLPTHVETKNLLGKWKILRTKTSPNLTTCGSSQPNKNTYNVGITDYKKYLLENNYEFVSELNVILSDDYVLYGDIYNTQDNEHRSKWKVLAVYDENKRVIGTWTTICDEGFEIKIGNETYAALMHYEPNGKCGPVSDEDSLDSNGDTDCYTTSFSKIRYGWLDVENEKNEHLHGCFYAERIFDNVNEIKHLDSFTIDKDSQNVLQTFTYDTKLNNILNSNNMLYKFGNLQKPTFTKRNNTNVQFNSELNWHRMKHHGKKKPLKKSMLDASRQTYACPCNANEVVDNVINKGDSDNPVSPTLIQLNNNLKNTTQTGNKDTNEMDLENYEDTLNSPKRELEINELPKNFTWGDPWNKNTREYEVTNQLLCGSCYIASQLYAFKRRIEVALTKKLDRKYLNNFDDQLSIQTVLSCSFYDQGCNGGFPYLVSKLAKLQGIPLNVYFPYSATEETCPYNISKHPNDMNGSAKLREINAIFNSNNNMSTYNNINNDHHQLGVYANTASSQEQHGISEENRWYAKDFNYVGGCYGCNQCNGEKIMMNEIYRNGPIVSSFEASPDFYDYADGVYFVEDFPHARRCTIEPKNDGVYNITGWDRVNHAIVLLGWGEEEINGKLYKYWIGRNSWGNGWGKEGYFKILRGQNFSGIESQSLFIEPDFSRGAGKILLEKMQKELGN

Structure (SMILES) | % Inhibition @ 10 uM
COc1cc2c(cc1OC)C(C(=O)N1CCC(C)CC1)C(c1cccnc1)N(C)C2=O (stereo not drawn) | 1.83%
O=C1C(c2ccccc2)=C(c2ccccc2)C(=O)N1O | 3.25%
O=C1CN(S(=O)(=O)c2ccccc2)CCN1S(=O)(=O)c1ccccc1 | 60.8%
Cc1cc(/C=C2/C(=N)N3C(=NC2=O)SN=C3S(=O)(=O)C(C)C)c(C)n1Cc1ccccc1 | -7.21%
CCCC1CCC(C2=N/C(=C\c3cc(OC)c(OC)cc3OC)C(=O)O2)CC1 (stereo not drawn) | -3.33%
Cc1ccc(-c2cc(NC(=O)COc3ccc(C(C)C)cc3)on2)cc1 | -1.47%
CC1(C)Cc2c(c(S)sc(=N)c2C#N)CO1 | 8.27%
N#Cc1c(-c2ccccc2)cc(-c2ccccc2)c(C#N)c1N | 0.716%
COCc1c(C#N)c(S)nc(C)c1[N+](=O)[O-] | 30.8%
COc1ccccc1NC(=O)c1cnc(Nc2nc3ccccc3o2)nc1C | -4.12%
CCSc1nc(=O)n(-c2ccccc2)c(C)c1C(C)=O | -5.51%
O=C1c2cccnc2C(=O)N1c1ccccc1-c1ccccc1 | -2.29%
N#Cc1c(C(F)(F)F)cc(-c2cccs2)nc1S | 88.5%
CN(C)c1ccc(-c2c(C#N)c(S)nc3c2C(=O)CC(C)(C)C3)cc1 | -2.81%
Cn1cc(Br)c(C(=O)Nc2sc3c(c2C(N)=O)CCCCC3)n1 | 51.9%
O=C(c1ccccc1)c1conc1C(=O)c1ccc(Br)cc1 | 4.52%
O=S(=O)(c1ccccc1)N1CCN(c2ccccc2)CC1 | 5.09%
Cc1cccc(CCNC(=O)c2cc3c(s2)-c2ccccc2OC3)c1 | -4.85%
CC(c1ccccc1)N1CSC2=C(C#N)C(c3ccc(Cl)cc3)CC(=O)N2C1 (stereo not drawn) | 73.1%
Cc1cccc(N2C(=O)C3C4c5ccccc5C(C)(c5ccccc54)C3C2=O)c1 (stereo not drawn) | 2.6%
CCc1cc2c(=O)n(-c3ccc(Cl)cc3)c(=S)[nH]c2s1 | 21.1%
Cc1cc(C)c2oc(C(=O)Nc3nnc(CC(C)C)s3)cc(=O)c2c1 | 3.51%
CC1=CC2=NC(=O)/C(=C\c3cccn3CCCOc3ccc(C)cc3)C(=N)N2O1 | -1.43%
CCCCSc1nnc2c(n1)[nH]c1ccccc12 | 2.86%

Structure (SMILES) | % Inhibition @ 10 uM
Cc1ccc(S(=O)(=O)Nc2nc3ccccc3nc2N2CCCCC2)cc1 | -0.969%
CS(=O)(=O)c1sc2nc(-c3cccs3)cc(-c3ccccc3)c2c1N | 64.2%
CCOc1ccc(S(=O)(=O)N2CCSC2c2ccc(OC)c(OC)c2)cc1 (stereo not drawn) | 25.4%
O=C1CC(Sc2ccccn2)C(=O)N1c1ccc(Br)cc1 (stereo not drawn) | 2.38%
COc1ccc2nc(C)n3c4ccccc4c(NC(C)=O)c3c2c1 | 2.4%
CCCCSc1nc(-c2cccs2)cc(C(F)(F)F)c1C#N | 60.7%
CC1(C)CC(=O)C2=C(C1)N1C(=C(C#N)C2c2cccnc2)N=C(N)c2c1sc1c2CCCCC1 (stereo not drawn) | -2.39%
COc1ccc(Br)cc1C1C(C#N)=C(N)Oc2[nH]nc(-c3ccc4c(c3)OCO4)c21 (stereo not drawn) | 3.99%
O=C1C(Nc2cccc(Br)c2)=C(N2CCCCC2)C(=O)c2ccccc21 | 1.84%
CCOC(=O)c1cc(C)n(CC2CCC(C(=O)Nc3cccc(C)n3)CC2)c1C (stereo not drawn) | -0.943%
COC(=O)/C(C#N)=C/c1ccc(C)o1 | -0.256%
c1ccc2c(Cc3c[nH]c4ccccc34)c[nH]c2c1 | -0.0372%
CC(C)CC(=O)Nc1ccc(-c2nc3cc(Cl)ccc3o2)cc1 | -1.57%
Cc1ccc2nc3c(cc(C(=O)NCC4CCCO4)c(=N)n3C3CCCCC3)c(=O)n2c1 (stereo not drawn) | 3.6%
CCOc1ccc(C2c3c(oc4ccccc4c3=O)C(=O)N2c2nc(C)c(C(=O)OC)s2)cc1 (stereo not drawn) | 70.8%
Cc1cc(N(C)C)c(=O)n(-c2ccccc2)n1 | 5.74%
COc1cc(-c2nnc3sc(-c4ccc(C(C)(C)C)cc4)nn23)cc(OC)c1OC | 2.89%
Cc1cccc(C)c1-n1c(C)cc(/C=C2\C(=N)N3N=C(S(C)(=O)=O)SC3=NC2=O)c1C | 5.1%
Cc1cccc(C(=O)Nc2ccc(S(=O)(=O)N3CCCCC3)cc2)c1 | -1.28%
Nc1nc(S)nc2sc3c(c12)CCN(Cc1ccccc1)C3 | 54.1%
CC(C)n1c(-c2ccc(C(=O)N3CCN(C)CC3)cc2)nc2ccccc21 | 83.9%
NC(=O)c1c(NC(=O)C23CC4CC(CC(C4)C2)C3)sc2c1CCCCC2 | 52.3%
COc1ccc(C2=NN3C(C2)c2cccc(OC)c2OC3(C)C)cc1 (stereo not drawn) | 38.5%
Cn1cc(CC(=O)NCc2ccccn2)c2ccccc21 | 87.4%
